Compound activity as filed in PubChem BioAssay.
Shiga inhibitor = A qHTS for Small Molecule Inhibitors of Shiga Toxin. Vero cells, Shiga toxin protein synthesis inhibition reporter. inhibition, % at 38.7 µM. 9.2% of 290,000 active; in the data active = inhibition mostly above about 28%, no sharp cut-off; inactive = mostly below about 43%
Pf growth 96h = Primary qHTS for delayed death inhibitors of the malarial parasite plastid, 96 hour incubation; 6.9% of 320,000 active; P. falciparum luciferase reporter growth, 96 h; AID 504834, 2011; Potency, µM (highest dose often 28.7 µM), actives largely listed as inhibitors
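Readout is luminescence from an integrated firefly luciferase in P. falciparum. Red cells, 2% hematocrit and 0.05% parasitemia final, were cultured with compound through two parasite generations (96 hours) at 37 C, 5% CO2.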
CHX counter = Cycloheximide Counterscreen for Small Molecule Inhibitors of Shiga Toxin; cell reporter, cycloheximide protein synthesis inhibition counterscreen; max response, %; 12% of 300,000 active; AID 2314, 2010; in the data active = max response mostly above about 13%, no sharp cut-off; inactive = mostly below about 14%; note: read at 38.3 µM for the half of the compounds with a filed dose
Pf growth 48h = Primary qHTS for delayed death inhibitors of the malarial parasite plastid, 48 hour incubation; P. falciparum luciferase growth in erythrocytes, 48 h; Potency, µM (titrated, usually from 28.7 µM), actives largely listed as inhibitors; 5.9% of 310,000 active; AID 504832, 2011
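Here the parasites carry a stable luciferase gene and grow inside erythrocytes in Albumax-based RPMI medium with compound for one erythrocytic cycle. Activity is scored as loss of luminescent signal.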
NS1 function inh = qHTS Assay for Inhibitors of Influenza NS1 Protein Function | Potency, µM (top dose mostly 46.1 µM) | 0.4% of 270,000 active | AID 2326, 2010; calls by dose curve; note: actives are rising curves; nearly all actives have a fitted effect of over 50% in size
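Recovery from NS1-induced slow growth read by OD600 in budding yeast switched to galactose assay medium (pH 6.0, -URA) at 1:100 dilution. Compound 23 nl per well; the matching strain lacking NS1 serves as control.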
Hits are given with their value; i = inactive; ? = inconclusive; nt = not tested or not shown; ! = not confirmed by another sample. In the library only some 21% were active in any assay of this set; here they are far more common. Unless noted, calls come from the whole dose curve; as a rule, active = well fitted inhibition curve with a large enough effect; inconclusive = small, poorly fitted or top-dose-only effect, or another doubt; inactive = no such curve, though single readings can be large or run the other way.

SMILES	Shiga inhibitor	Pf growth 96h	CHX counter	Pf growth 48h	NS1 function inh
COc1ccccc1NC(=O)CCN1C(=O)c2ccccc2C1=O	i	i	i	nt	i
Fc1cnc(N2CCOCC2)nc1N1CCOCC1	i	i	i	i	i
CC(C)C[C@H](NC(=O)[C@H](CO)NC(=O)CNC(=O)[C@H](CCCCN)NC(=O)[C@H](CCCN=C(N)N)NC(=O)[C@H](C)NC(=O)[C@H](Cc1ccccc1)NC(=O)[C@@H](N)CCCN=C(N)N)C(=O)N[C@@H](CCCN=C(N)N)C(=O)N[C@@H](CCC(N)=O)C(=O)N[C@@H](CCCCN)C(=O)N[C@@H](CC(N)=O)C(=O)N[C@H](C(=O)O)C(C)C	i	nt	i	nt	nt
COc1ccc(Cl)cc1-c1nc(SCC(N)=O)n[nH]1	i	i	i	i	i
Cc1nnc(SCC(=O)NNC(=O)c2ccccc2)n1N	nt	i	nt	i	nt
Cc1cccc(N2CCN(C(=O)CC(NC(=O)c3ccccc3Cl)c3ccccc3)CC2)c1C (stereo unspecified)	i	?	i	?	i
O=C(COC(=O)Cc1ccccc1[N+](=O)[O-])Nc1nnc(-c2ccccc2)o1	nt	i	nt	?	nt
O=C(OCc1nnc(-c2ccccc2)o1)C12CC3CC(CC(Br)(C3)C1)C2	56.4	i	35.5	i	nt
COc1cc(Cl)cc2c1Sc1ccccc1/C2=C/CCN(C)C	i	?	i	12µM	i
O=C(/C=C/c1ccccc1Cl)N1CCOCC1	i	?	18.6	i	i
COc1ccc(/[N+]([O-])=C/c2ccco2)cc1	nt	i	nt	i	nt
CCN(CC)S(=O)(=O)c1cccc(C(=O)NC2CCCCC2)c1	i	1.7µM	i	i	i
CC(C)N1CCNCC1	i	i	i	i	i
O=C(CCCOc1ccc(Cl)cc1Cl)NCc1ccccn1	i	i	i	i	i
CCCCN(CC)C(=S)Nc1ccc2nc(N3CCN(C)CC3)cc(C)c2c1	i	i	28	?	i
Cc1ccc(S(=O)(=O)n2ccc3c(OCCOCCSCC(NC(=O)OC(C)(C)C)C(=O)O)cccc32)cc1 (stereo unspecified)	i	9.28µM	i	?	i
Cc1cc(/C=C(\C#N)C(=O)Nc2ccc(F)cc2)c(C)n1-c1ccc(N2CCOCC2)c([N+](=O)[O-])c1	i	nt	i	7.4µM	i
CCOc1ccc(N(CC)C(=O)c2nn(-c3ccc(OC)cc3)c(=O)c3c2c2ccccc2n3C)cc1	i	?	i	1.47µM	nt
O=C(C1CCC(=O)N(C2CCCC2)C1)N1CCN(Cc2cccc(F)c2)CC1 (stereo unspecified)	i	?	i	i	i
COc1ccccc1C(=O)/C=C/c1ccc(N2CCCCC2)c([N+](=O)[O-])c1	99.0	7.38µM	62.3	?	i
Cc1cc(C)c(C(=O)CN2C(=O)NC3(CCCCC3)C2=O)cc1C	34.3	i	20.9	i	nt
Cn1c(=O)c2c(nc(Br)n2Cc2ccc3ccccc3c2)n(C)c1=O	i	5.22µM	i	nt	i
COCC(=O)Nc1ccc(S(=O)(=O)Nc2ccccn2)cc1	i	?	i	i	nt
Cc1c(O)ccc2c(CC(=O)N[C@@H](Cc3ccc(O)cc3)C(=O)O)cc(=O)oc12	i	i	i	i	i
CCS(=O)(=O)N1CCN(c2ccc(C(=O)NC3C4CC5CC(C4)CC3C5)cc2[N+](=O)[O-])CC1 (stereo unspecified)	i	?	i	11.7µM	i
SMILES	Shiga inhibitor	Pf growth 96h	CHX counter	Pf growth 48h	NS1 function inh
Cc1nn(-c2ccccc2)c2sc(C(=O)N(CC(=O)NC3CCCC3)Cc3ccco3)cc12	i	?	i	12µM	i
COc1ccccc1-c1nc(C#N)c(NCc2ccc(F)cc2)o1	i	nt	i	i	i
CC(C)(Oc1ccc(Br)cc1)C(=O)N1CCc2ccccc21	i	nt	i	?	i
CCCc1cc(=O)[nH]c2nnc(SCC(=O)NCc3ccc4c(c3)OCO4)n12	nt	i	nt	i	nt
CCCCCOC(=O)C1=C(C)NC(=O)NC1c1ccc(OC)cc1 (stereo unspecified)	i	i	i	i	?
N#Cc1c(Cl)nc(-c2ccncc2)nc1-c1ccccc1	i	i	i	i	i
COc1ccc(/C(N)=N/OC(=O)CSc2ccccc2)cc1OC	i	nt	55	i	i
CCOC(=O)c1sc(NC(=O)c2ccc(C)s2)cc1C	68	i	65	i	i
O=C(Nc1ccccc1)OCc1cc(-c2ccccc2Cl)on1	69	i	39	i	i
O=C(COC(=O)C1CCCC1)NCc1ccc(Cl)cc1	i	i	i	i	nt
COc1ccc2nc(SCC(=O)N3CCCCC3)c(C#N)cc2c1	i	i	i	i	i
CCCc1cc(C(=O)Nc2nccs2)cs1	60	nt	57	i	i
c1cnc2nc(-c3ccc4c(c3)OCO4)cn2c1	38	i	35	i	i
CCOC(=O)c1c(NC(=O)CSC2=NN3CCCC(=O)N=C3S2)sc2c1CCCCC2	i	i	i	i	i
CCCNC(=O)NC(=O)CN1C(=O)NC(C)(c2ccc(C)cc2)C1=O (stereo unspecified)	i	13.1µM	i	i	i
Nc1nc(Nc2ccccc2F)nc(N2CCOCC2)c1[N+](=O)[O-]	i	i	i	i	i
Cc1cc(CNC(=S)Nc2ccc(Br)cc2Cl)nn1C	i	i	i	i	i
Cc1ccc(C(=O)CCC(=O)O)cc1	i	i	i	nt	i
Cc1ccc(C(CCN(Cc2ccccc2)C(=O)c2ccco2)c2ccco2)cc1 (stereo unspecified)	i	13.1µM	i	?	i
COc1ccc2c(c1OC)C(=O)OC2Nc1ccccc1S(=O)(=O)C(F)F (stereo unspecified)	i	i	i	i	i
O=C(Nc1ccccc1F)c1cc(S(=O)(=O)N2CCOCC2)ccc1N1CCOCC1	nt	?	nt	i	nt
COc1cc([N+](=O)[O-])ccc1NC(=O)Nc1nc2c(s1)CCCC2	i	i	i	1.5µM	i
COC(=O)C1=NNC2C(=O)N(C3CCCCC3)C(=O)C12 (stereo unspecified)	i	3.3µM	i	i	i
O=C(CSc1ccccc1)N/N=C/c1ccccc1O	i	i	25	?	i
CC(c1ccccc1)C1CC(=O)N(Cc2ccccc2)C1=O (stereo unspecified)	i	i	i	i	i
SMILES	Shiga inhibitor	Pf growth 96h	CHX counter	Pf growth 48h	NS1 function inh
COc1ccc(S(=O)(=O)N(C)c2ccc(C(=O)N3CCCC3)cc2)cc1OC	i	i	i	i	i
Cc1cc2c(cc1C)NC1=C(N2)OC(c2cccc(O)c2)C1=O (stereo unspecified)	i	i	7.4	i	i
Cc1ccc2nsnc2c1S(=O)(=O)N1CCN(Cc2ccc3c(c2)OCO3)CC1	i	nt	i	i	i
CC(C)(C)c1ccc(C(=O)Nc2ccccc2Cl)cc1	49.8	i	i	i	nt
COc1cccc(NC(=O)N2CCCc3ccccc32)c1	72.6	i	47.5	i	i
CN(CC(=O)Nc1ccc2c(c1)OCCO2)S(=O)(=O)c1ccc(F)cc1	117	?	27	i	i
Clc1ccccc1/C=C/c1nc(-c2ccccn2)no1	i	i	i	2.1µM	i
CCOC(=O)C(=O)Nc1ccc([N+](=O)[O-])cc1OC	i	i	i	i	i
O=C(Nc1ccccc1Cl)c1csc(-c2cccnc2)n1	41	i	29	i	i
O=C(/C=C/c1ccc(OCCCF)cc1)N1CCOCC1	65.8	i	29.8	i	i
Cc1cc(=O)oc2c(CN3CC(C)OC(C)C3)c(O)c(Cl)cc12 (stereo unspecified)	i	i	i	i	i
Cc1cc(C2=NNC(=NCc3ccccc3)SC2)c(C)n1-c1c(C)n(C)n(-c2ccccc2)c1=O	i	?	i	12µM	i
